{
  "source": "the supplement of paper PMC7156485",
  "data": [
    {"system": "HCC1569", "experiment": "cell number relative to DMSO (% of DMSO); higher = more cells (less growth inhibition / toxicity)", "settings": "concentration: 10 µM; 24 h", "method_in_brief": "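Cell number or H1.0 nuclear intensity appears as percent of the plate control, based on the median of replicates. Measurements came from HCC1569 and TDF cells exposed in triplicate to compounds at 10 µM for 24 h at 37 °C, then imaged in six fields per well at ×10. Positional effects were smoothed out of HCC1569 values.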", "values": [
      {"smiles": "N[C@H](C(=O)O)c1cccc(O)c1", "note": "[(S)-3-Hydroxyphenylglycine]", "cell number": 95.2},
      {"smiles": "CCCCCCCCC=CCC=CCC=CCCCC(=O)NCCO", "note": "[Mead ethanolamide]", "cell number": 104},
      {"smiles": "O=C(O)Cc1sc(-c2ccccc2)nc1-c1ccc(Cl)cc1", "note": "[Fentiazac]", "cell number": 91.8},
      {"smiles": "CN1CCN(CC(=O)N2c3ccccc3C(=O)Nc3cccnc32)CC1.Cl.Cl", "note": "[Pirenzepine.2HCl]", "cell number": 101},
      {"smiles": "CC(CCc1ccc(O)cc1)NCCc1ccc(O)c(O)c1.Cl", "note": "(stereo not drawn) [Dobutamine.HCl]", "cell number": 104},
      {"smiles": "Br.Br.NC(N)=NCCSSCCN=C(N)N", "note": "[Guanidinoethyl disulfide dihydrobromide]", "cell number": 100},
      {"smiles": "CN(C)CCCOC1C(C(O)CO)OC2OC(C)(C)OC21.Cl", "note": "(stereo not drawn) [Amiprilose hydrochloride]", "cell number": 101},
      {"smiles": "Cc1cccc(Nc2ccccc2C(=O)O)c1C", "note": "[Mefenamic acid]", "cell number": 104},
      {"smiles": "CCn1nc(C(=O)O)c(=O)c2cc3c(cc21)OCO3", "note": "[Cinoxacin]", "cell number": 97.6},
      {"smiles": "CN1C(=O)CC(C(=O)O)C1c1cccnc1", "note": "(stereo not drawn) [Trans-4-Cotininecarboxylic acid]", "cell number": 98.4},
      {"smiles": "COC(=O)C1C2CC3c4[nH]c5cc(OC)ccc5c4CCN3CC2CC(OC(=O)c2cc(OC)c(OC)c(OC)c2)C1OC", "note": "(single isomer, unassigned; (-)) [(-)-Isoreserpine]", "cell number": 98.9},
      {"smiles": "CC12C=Cc3occc3C1CCC13CC(=O)C(CCC12)C3", "note": "(stereo not drawn) [16-Oxokahweol]", "cell number": 97.7},
      {"smiles": "CCCCCC=CCC=CCC=CCC=CCCCCCC(=O)O", "note": "[7(Z), 10(Z), 13(Z), 16(Z)-Ocosatetraenoic Acid]", "cell number": 100}
    ]}
  ]
}
